Dicer processing = inhibitors of Dicer pre-microRNA processing, primary screen, biochemical, cat-ELCCA, chemiluminescence; Endoribonuclease Dicer (Homo sapiens), Q9UPY3; cat-ELCCA pre-miR-21 Dicer processing; stronger effect = higher value; 47,000 tested, 6% active; z-score at 25 µM; in the data active = z-score above about 3, passing the limit was not always enough;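 also: higher signal means more uncleaved substrate so more Dicer inhibition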
Hits are given with their value; i = inactive. The full list was thinned out, with hits kept by preference.

SMILES | Dicer processing
COc1ccc(C2=Nc3ccccc3SC(c3cccc(O)c3)C2)c(O)c1 (configuration not stated) | i
COc1cccc(N2CC(=O)N(NC(=O)Nc3cccc(Cl)c3)CC2=O)c1 | i
Cn1c(-c2ccc(Cl)cc2)cnc1NCc1ccccc1F | 3.2
Cn1cc(Br)c(NC(=O)c2ccc(Cl)c(Cl)c2)n1 | i
CCc1ccc(CNCc2ccc3c(c2)OCO3)cc1 | i
COC(=O)c1sccc1NC(=O)CC1C(=O)NCCN1S(=O)(=O)c1ccccc1C#N (configuration not stated) | i
CCOC(=O)c1n[nH]n(-c2ccc(Cl)cc2)c1=O | i
Cc1c(C)c(C)c(S(=O)(=O)Oc2ccc([N+](=O)[O-])cc2)c(C)c1C | 4.73
COc1ccc(-c2cc3nccc(-c4cc(Cl)ccc4O)n3n2)cc1 | i
COC(=O)c1cc(OC(=O)c2nn(-c3ccccc3)nc2C)n(-c2ccccc2)n1 | i
COc1ccc2c(c1)c(C(=O)CNc1nc(C)cs1)c(C)n2C | i
Cc1cc(C)nc(N2N=C(CSc3ccc(Cl)cc3)CC2=O)n1 | i
C[C@@H]1CC2OC(=O)[C@@]3(C)CCC[C@@](C)(C23)[C@@]1(O)CCc1ccoc1 (some centres not stated) | i
CC(C)/C(=N\O)c1ccc([N+](=O)[O-])cc1 | i
COc1cc(Cl)ccc1N=Cc1c(O)c2c(=O)n(C)c(=O)n(C)c2n(C)c1=O | i
COc1ccccc1N=C1SCC(=O)N1Cc1ccco1 | 4
CN(C)c1ccc(-c2nc3ccccc3c(=O)[nH]2)c(Cl)c1 | i
Cc1ccc(NC(=O)Nc2ccc(C(F)(F)F)cc2)cc1NS(C)(=O)=O | 6.3
Cc1c(N)ccc2[nH]c(-c3ccc(N)cc3)nc12 | 6.3
COc1ccc(C2=NN3C(C2)c2cc(Cl)ccc2OC3c2cccnc2)cc1 (configuration not stated) | i
Cc1cc(C)cc(NC(=O)c2cc3n(n2)C(C(F)(F)F)CC(c2ccco2)N3)c1 (configuration not stated) | i
CC(C)(C)SCCN=C(Nc1ccc(Cl)cc1)c1ccccc1Cl | i
CC(C)(C)c1ccc(OCCS(=O)(=O)c2nc3ccccc3[nH]2)cc1 | i
COC(=O)c1sccc1Br | i
C=CCOc1ccc(CNCCSc2nnnn2C)cc1 | i
SMILES | Dicer processing
O=C(O)CCCCCCCC(=O)O | i
CN(C)S(=O)(=O)Oc1ccc(-c2noc(-c3ccc(Oc4cc(Cl)cc(Cl)c4)o3)n2)cc1 | i
COc1ccc(C2C(C(=O)c3cccs3)=C(O)C(=O)N2CCCN(C)C)cc1 (configuration not stated) | i
CC1CC(=O)Nc2ccccc2N1C(=O)c1sc2ccccc2c1Cl (configuration not stated) | i
COCCn1c(-c2ccc(F)cc2)cnc1NCc1ccccc1 | i
FC(F)(F)c1cccc(-c2nnc(SCc3ccccc3)o2)n1 | i
Cc1ccc(S(=O)(=O)n2nc(C)cc2N)cc1 | i
COc1ccccc1Oc1c(NS(=O)(=O)c2ccc(C(C)(C)C)cc2)nc(-c2ncccn2)nc1OCCO | 18
CN1N=C(c2ccccc2)CSC1=Nc1ccccc1Cl | i
CCOC(=O)c1c(C)oc2cc(Cl)c(O)c(CN(C)C)c12 | i
Nc1nc(-c2csc3ccccc23)cs1 | 3.26
O=C(CC(=O)c1ccccc1O)c1ccc(Cl)cc1 | i
CCc1c(C)nc2ccc(Br)cc2c1SCCC(=O)O | 3.2
COc1ccccc1C1/C(=C(\O)c2ccc(Br)cc2)C(=O)C(=O)N1CCCn1ccnc1 (configuration not stated) | i
O=[N+]([O-])c1cc(C(F)(F)F)ccc1Oc1ccc(Cl)cc1Cl | i
C=C1SC(Nc2c(C)cccc2Cl)=NC12CCCCC2 | i
CCOc1cccc(=O)c2c(C)[nH]c(C)c12 | i
O=C1C(Oc2ccccc2)C(c2ccc(F)cc2)N1Cc1ccc2c(c1)OCO2 (configuration not stated) | i
COc1ccc(-c2nnc(Nc3ccc4c(c3)ncn4C)c3ccccc23)cc1 | i
Cc1ccnc(NC(=O)c2ccc(Cl)cc2[N+](=O)[O-])c1 | i
O=c1oc2ccccc2n1Cc1ccccc1Cl | 4.9
COC(=O)c1cnc(Sc2ccccn2)nc1C(F)(F)F | i
CCOC(=O)C1=C(C)Nc2nc3ccccc3n2C1c1ccccc1C (configuration not stated) | i
Cc1[nH]nc(-c2ccc(O)c(C)c2O)c1Oc1ccccc1 | 3.1
CCCCCCNC(=S)NNC(=O)COc1ccc(C)c2c1CCC2 | i
SMILES | Dicer processing
O=C(Cc1ccc(Cl)cc1)c1ccc(O)cc1 | i
CCOC(=O)C(NC(=O)c1ccccc1Cl)(Nc1ccccn1)C(F)(F)F (configuration not stated) | 3.35
O=S(=O)(Oc1cccc2cccnc12)c1ccc(C(F)(F)F)cc1C(F)(F)F | i
Cc1ccc(N2C(=O)c3oc4ccccc4c(=O)c3C2c2ccc(Cl)cc2)nc1 (configuration not stated) | 3.8
CCOCCOC(=O)COc1ccc2c(=O)c(-c3cccc4ccccc34)c(C(F)(F)F)oc2c1 | i
COC(=O)c1ccc(C2c3c(oc4ccc(F)cc4c3=O)C(=O)N2Cc2ccc3c(c2)OCO3)cc1 (configuration not stated) | i
O=C1CCCc2c1cc(C(=O)NC1CCSC1=O)c(=O)n2-c1ccccc1 (configuration not stated) | i
CCOC(=O)CSc1nnc2c(n1)[nH]c1ccccc12 | i
CCOC(=O)c1sc2nc(C)nc(N3CCN(C)CC3)c2c1C | i
Cc1cc(Br)c(NC(=S)NC(=O)C(C)(C)C)c(Br)c1 | i
CC(C)NC(=S)Nc1ccc(F)c(Cl)c1 | i
CCCCOC(=O)C1=C(C)NC2=C(C(=O)CCC2)C1c1cc2c(cc1Cl)OCO2 (configuration not stated) | i
CCOC(=O)c1cc(CC)sc1NC(=S)Nc1ccccc1C(F)(F)F | i
O=C(CCSc1nnc(NC2=NS(=O)(=O)c3ccccc32)s1)Nc1ccccc1 | 3.2
O=c1[nH]cnc2c1cnn2-c1ccccc1 | 3.6
O=C1CC(N2CCN(c3ccc(O)cc3)CC2)C(=O)N1c1ccccc1 (configuration not stated) | i
CC12CN3CC(C)(CN(C1)C3c1ccc(O)cc1O)C2=O (configuration not stated) | i
O=C(O)[C@@H](Cc1ccccc1)NC(=O)C(Cl)(Cl)Cl | i
COc1ccc(C2CC(=O)C3=C(C2)Nc2ccccc2NC3c2ccc(F)c(F)c2)cc1 (configuration not stated) | i
CCOC(=O)C1CCN(C(=O)Nc2cc(F)ccc2C)CC1 | i
CCOC(=O)c1c(CN(CC)CC)oc2ccc(OC)cc12 | i
CC(=O)Nc1cc([N+](=O)[O-])ccc1-n1cc(C)c(C(F)(F)F)n1 | i

Assay outcomes as filed in PubChem.
